# B1: uchl1_143_7478 (protein)
# chain: GAPEPEIPVIRLELDAADSDEEIRKRALEAAKEAAEKGAALEIIITVPPDPNARVRANNIAKRLAREIIKKYGDKIKELRVLLRDEETGREDLIALYEKP
# B2: uchl1_143_7472 (protein)
# chain: AAEARPVRTVEIDVTLDDTPEEIEARLLAAAEEAIAAGEDLRIVVTVPPDPNKRLMVNTVAKRVARRVARAHADRVRRLEIYARDAETGKEQLIAEIVRP
# B3: uchl1_143_7494 (protein)
# chain: GPVVEPVVVIELRIERTDTPEEIRAKIRAAVEEAVATGKPTVIEITVPADANMRLTVSTSARRVAREAAKEHPDKIKDLRIYARDEETGKRQLIAEVIKE
# B4: uchl1_143_7493 (protein)
# chain: GAPAEEVVVLELTIEETDTPEEIRAKITAAIEEAVATGKPSVVVITVPPDPNVRVTVGNAAKRAVREAAKAHGDQIKDLRVVARDAETGKEQLLAEVVNP
# B5: uchl1_155_7496 (protein)
# chain: MLRVRVTITGTNADGTTLTRELELEIENPTLEKIQEAAREIAEAVREFALAVDGPVEVRVEVSADRRLHAASFSQALRRALREVAKETGKEITLDVRGVP
# B6: uchl1_143_7483 (protein)
# chain: EVVVIELSPEEVEEILSLSPEEALERVYEILREAVELGRDTEVVFPAPADANDRLRLGTIVRRAARKVAKDRADLIDAVEIYQRRDPNRPPALVVRITRK
# B7: uchl1_155_7499 (protein)
# chain: GTTVTVTATGTAADGTTHTLTKTFEGITSSVEDMLALRDEILAMLLELAAKVDGDIDLKVDVSNATANQAVGIGTAVRRAASEAGKETGLTINVDITGLP
# B8: uchl1_143_7484 (protein)
# chain: EVKVIELSPEEVAEILSASPEEALARLKEILEEAVELGVDTEVVLPAPADANDRLRLNTLVRRAAREVAKKYADKIDSVTISQRLDPDEPPKLVVSIKVK
# B9: uchl1_143_7490 (protein)
# chain: SSSDLPVEEVTITVTLDDTPEQIRARLRAAIEAAVAAGRALRINITVPADPNMRLMVNTVARRVAREVARAHADRVRHVEIYATDAATGKTDLLAEVVNP
# B10: uchl1_143_7481 (protein)
# chain: SLENVEVLEVEITVTRETRPEDLYARLLAAIREAHAAGKALRITITVEPDANVRVMVGNVAKRAVRDAAQELGEPFVRTLILARDAETGKTQTLVDVEAP
# B11: uchl1_143_7473 (protein)
# chain: HHHMMETETVEIEVKEDDTPEEIRERMMKAIEEAIAAGKNLRIVITVPSDANKRLMANTVAKRVAREAAKKYREKLKRLEIYLRDKETGKEDLIALVENP
# B12: uchl1_143_7471 (protein)
# chain: GEPEPPTLEVHIEVDETTTPEEIREKLWKAIEEAAKAKKNLKITITVPADSNKRLMVTTVAKRVAREAAKKYKNELKKLEIYARDAATGKEQLIAEYENP
# B13: uchl1_143_7491 (protein)
# chain: GLDNLEVETVEIEVSEEDTPEELAARLREVIEEALAKGKALRIILTVPPDPNVRLMVNTVARRVLREFAQEHRDELKYVEIYARDEETGKEQLLAEFVNP
# B14: uchl1_143_7477 (protein)
# chain: GAPEEPIETIKLTLDASMSDEEIRAKAMAAAEEAAAKGAALEITIVVPPDPNARVRANNIAKRIAREIIQKYGDKIKELKIYLQDEETGKKDLIALYEKP
# B15: uchl1_143_7476 (protein)
# chain: PPEALPVLETTIEVSEDDTPEEIRARLMAAIDEALAAGKAARIVIVVPPDANKRLMVNTVARRVAREAARRYGERLRYLEILLRDKETGKEQLVALVERP
# B16: uchl1_155_7501 (protein)
# chain: MATVTVTATGTAPDGTTHTLTKTFEGITSSVEDLLALREAVLALLVELAKKVKGDVDVVVEVSNADANTRVGIGTAVRRAASEAGKQTGLTVSVTIREVA
# B17: uchl1_143_7486 (protein)
# chain: EVEVIELSEEEVAEILALSPEEALERLKEILREAVELGKDTRVLIPAPEDANDRLRLNTLVRRAAREVAKEYADKIESVTISQERDPNGRPRIVVEIKVK
# B18: uchl1_155_7497 (protein)
# chain: MTTVTVVVTGTSPDGTTVTKTKTFEGLTSSVADLEALREAMKAMIVETAKEVKGDVDVTVNVTNATANQAVGIGTAARRAANEAGKETGLTVSLTLVGVP
# B19: uchl1_155_7500 (protein)
# chain: GTTVTVTVTGTASDGTTHTLTKTFEGLTSSVADMEALREAILAMLLELAAKVDGDIKLTVNVRNATANQAVGIGTAVRRAASEAGKKTGKTIDVDITGLP
# B20: uchl1_143_7480 (protein)
# chain: GAPARPVVTRTLRFTEEDTPEEIRARITAAIRALVATGQDGVLLLTVPPNPNMRVMVSTVARRALREVAQETRAPGVTLTVEARDEETGKVDVLATADLK
# B21: uchl1_143_7488 (protein)
# chain: EVKVIELSPEEVAEILSLSDEEALARLKEIIEAAVELGVDTEIRIPAPEDANDRLRLHTLVKRAAREVAKKYADKIDSVEIYQELDPNARPRIVVRITVK
# B22: uchl1_143_7482 (protein)
# chain: EVEVIRLTPEEVEEILSLSPEEALARVKEILAAAVELGKDTEVVFPAPEDANDRLRLGTIVRRAAREVAKEYADKIESVEIYQEKDPDEPPRLVVRITKK
# B23: uchl1_143_7485 (protein)
# chain: EVRVIELTPEQVAAILSASPEAALATLEAIFEAAVALGVDTRVVLPAPADANDRLRLNTLVRRAARRVAKRRADEIDAVVISNERDPDRPARLVVTITVK
# B24: uchl1_143_7489 (protein)
# chain: EVRVLDVSEAEVAEILALSPEEAVAAIYARLSAAIALGVDTEVRFPAPERANDRLRLGTAVRRAARRAARDHADEIADVVIYNERDPDERPRLVVRITRK
# B25: uchl1_143_7487 (protein)
# chain: AVEVIELSPEEVAAWLALPDEEALAALEAVLEAAVDRGVDTLVRIPAPEDANDRLRLNTLVRRAARRVAAAHADRIDSVTISQEKDPNGPPRLVVSIRVK
# B26: uchl1_143_7474 (protein)
# chain: PLEHMEIETVEIEVSETDTPEEIEKRLREAIEKGIEKGKALRIVVTVPPDANKRLMVNTVARRVARETAKKYKDKLKYLEILLRDRETGKVDLAALIERP
# B27: uchl1_143_7492 (protein)
# chain: GAAAVPVLRVEITVTRDTTPEELRARLEAAVREAAARKAALEVTITVPPDPNLKLMVNTVARRVARRAAREYADTLPRLTINARDAETGKTQVVAEAVNP
# B28: uchl1_155_7502 (protein)
# chain: MRTVRITIDVTLPDATETVEVTLERTVSDKPEDREALAEEVAATVDAILAQGKNVRLTVTVTVPDKMVVAASLYQAIRRRVRAVARRHGAEVVITAEVVP
# B29: uchl1_155_7498 (protein)
# chain: GTTVTVTATGTAADGTVVTSTTTFTGLTSSVADMQALQAAILAQLLAVAAQVDGDIDLAVTVSNATANQAVGIGTAVRRAASQAGKQTGLTINVTLTGAP
# B30: uchl1_143_7475 (protein)
# chain: APAALEVLTTHLEVGEDDTPEEIRARLLAAIDEALAAGKAAEIVVTVPPDANKRLMVNTVARRVAREAARRYGDRLRLLRILLRDAETGRTQLVALVERP
# B31: uchl1_143_7479 (protein)
# chain: GAAPRPVVTTTLTFTEEDTPEEIRARITAALRALVATGQDGVLLLTVPPNPHMRVMVNTVARRALREVAQATHAPGVTLTVQARDAETGKVDTLATAVLE
# B32: uchl1_155_7495 (protein)
# chain: MLEVEVEVVARRPDGTVARERFRFRTEEITPENRRALAERVAERVREFVERHGGDVDVTVRIRSPSQIARASLYRAIRIRLREVAKELGVEVTVRAEPVP
# Molecular target: UCHL1, P09936
# Assay: median log2 fold change of GCK-ALFA target abundance (FLAG IP / Myc IP barcode read proportion) (log2 ratio); each designed protein is fused to an ALFA-tag nanobody in HEK293 cells to bring the named protein to FLAG-tagged glucokinase (GCK); Myc marks an untargeted standard; higher = target protein stabilised (more abundant)
# Conditions: target protein: 3xFLAG-MCP-GCK-ALFA reporter; HEK293 landing pad (RPLP)
# Method in brief: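 The readout is target abundance, the per-binder median log2 ratio of FLAG to Myc barcode read proportions. It came from HEK293 landing-pad cells carrying a recombined ALFA-nanobody-fused binder library, induced with 2 μg mL^−1 doxycycline and transfected with a plasmid for a FLAG-tagged target and a Myc-tagged standard. After 48 h, lysates were immunoprecipitated with anti-FLAG and anti-Myc, and circular RNA barcodes were reverse transcribed, amplified and sequenced. Each barcode needed a proportion of at least 10^−7 in both replicates and each binder at least 3 barcodes per replicate, a pseudocount of 10^−6 was added, and the replicates were pooled.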
# UCHL1, P09936, sequence (P09936 whole entry, looked up, the tested form may be a part): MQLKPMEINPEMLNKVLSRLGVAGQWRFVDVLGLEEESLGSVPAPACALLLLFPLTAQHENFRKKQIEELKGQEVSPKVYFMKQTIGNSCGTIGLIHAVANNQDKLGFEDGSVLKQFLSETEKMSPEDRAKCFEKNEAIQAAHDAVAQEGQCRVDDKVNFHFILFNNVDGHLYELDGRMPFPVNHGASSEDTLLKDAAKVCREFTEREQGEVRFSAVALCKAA
row,Binder,median log2 fold change
1,B1,0.179
2,B2,0.3
3,B3,0.397
4,B4,0.229
5,B5,0.0376
6,B6,-0.0334
7,B7,0.302
8,B8,0.0432
9,B9,0.232
10,B10,0.391
11,B11,0.139
12,B12,0.0842
13,B13,0.302
14,B14,0.136
15,B15,0.0615
16,B16,0.237

row,Binder,median log2 fold change
1,B17,0.252
2,B18,0.314
3,B19,0.302
4,B20,-0.0743
5,B21,0.21
6,B22,0.231
7,B23,-0.394
8,B24,0.144
9,B25,0.226
10,B26,0.325
11,B27,0.184
12,B28,-0.0533
13,B29,0.16
14,B30,0.136
15,B31,0.219
16,B32,-0.0429
